Screening data from PubChem BioAssay.
PNC assembly inh – blocks assembly of the perinucleolar compartment; activity change (PNC), negative = inhibition, % at 10 µM; 140,000 tested, 3.1% active; AID 2417; PC3M PTB-GFP, PNC prevalence imaging, 16 h; hits give low values;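 active means readout at or below -70, meaning at least 70% loss of cells showing the perinucleolar compartment, a nuclear body marking cancer cells; inconclusive means readout between -30 and a set limit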;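 further: plate controls were DMSO wells for no effect and camptothecin positive control wells for full effect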
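PC3M cells stably expressing PTB-GFP, 750–1000 cells/well, treated 16 h at 37 °C with compound (23 nl of library stock), in duplicate. After paraformaldehyde fixation and Hoechst stain, imaged at 20x; PNC prevalence scored by image analysis.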
HPGD block – blocks human HPGD enzyme activity; 150,000 tested, 4.3% active; Potency, µM, for the others: at the top dose activity change, negative = inhibition, hits mostly inhibitors; AID 894; purified HPGD, NADH fluorescence kinetic, PGE2 substrate; P15428; active means well fitted inhibition curve with a large enough effect, not every such curve was filed as active; inconclusive means small, poorly fitted or top-dose-only effect, or another doubt; inactive means no such curve, though single readings can be large or run the other way; further: potency means the concentration at half of the fitted maximal effect
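NADH formation kinetics: reaction with 30 uM PGE2 and 1 mM NAD+ (final), 20 nM enzyme, Tris-HCl pH 8 with Tween 20, after 15 min compound preincubation at room temperature. Fluorescence change, last versus first of five reads.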
GLA inh pH 4.5 – blocks human alpha-galactosidase A at pH 4.5; P06280; purified enzyme, 4-MU-alpha-Gal fluorescence, pH 4.5; activity change, negative = inhibition, % at 105 µM; 230,000 tested, under 10 active;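 further: 0% = full activity with enzyme and -100% = basal without enzyme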
ALDH1A1 inh – ALDH1A1 (human) enzyme inhibition | P00352 | Purified ALDH1A1, NADH fluorescence, propionaldehyde substrate | Potency, µM (doses to about 75.3 µM), for inactives: at the top dose activity, negative = inhibition, usual class: inhibitors | 220,000 tested, 7.3% active | AID 1030; active means well fitted inhibition curve with a large enough effect, not every such curve was filed as active; inconclusive means small, poorly fitted or top-dose-only effect, or another doubt; inactive means no such curve, though single readings can be large or run the other way;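 further: potency means the concentration at half of the fitted maximal effect; plate controls were no enzyme wells and a reference inhibitor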
ALOX12 inhib – inhibitors of human 12-lipoxygenase (ALOX12) | purified 12-hLO, xylenol orange hydroperoxide absorbance | 150,000 tested, 0.12% active | AID 1452 | P18054 | Potency, µM (top dose mostly 57.1 µM), without a hit: at the top dose activity change, negative = inhibition, hits mostly inhibitors; further: potency means the concentration at half of the fitted maximal effect; nearly all actives have a fitted effect of over 55% in size
Target sequence (P18054 whole entry, looked up): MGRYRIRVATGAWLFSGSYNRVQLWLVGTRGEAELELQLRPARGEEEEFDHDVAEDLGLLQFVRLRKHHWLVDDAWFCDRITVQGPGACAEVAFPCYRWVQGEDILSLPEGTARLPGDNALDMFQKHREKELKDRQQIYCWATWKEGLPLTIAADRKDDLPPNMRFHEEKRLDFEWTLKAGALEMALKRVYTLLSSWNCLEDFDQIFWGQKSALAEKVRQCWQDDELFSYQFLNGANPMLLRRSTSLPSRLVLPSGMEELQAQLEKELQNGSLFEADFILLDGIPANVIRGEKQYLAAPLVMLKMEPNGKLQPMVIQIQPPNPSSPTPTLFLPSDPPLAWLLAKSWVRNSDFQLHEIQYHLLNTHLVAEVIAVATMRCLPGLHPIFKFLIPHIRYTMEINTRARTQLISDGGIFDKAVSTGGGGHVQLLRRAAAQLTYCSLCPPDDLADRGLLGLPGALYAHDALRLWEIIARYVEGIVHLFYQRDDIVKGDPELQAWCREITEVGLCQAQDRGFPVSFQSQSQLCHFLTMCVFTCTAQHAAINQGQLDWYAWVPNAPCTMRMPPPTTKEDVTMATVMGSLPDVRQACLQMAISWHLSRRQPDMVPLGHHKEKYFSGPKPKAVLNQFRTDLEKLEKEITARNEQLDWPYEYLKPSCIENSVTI
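Purified human 12hLO (150 nM final) was preincubated with compounds for 15 min at room temperature in 25 mM Hepes pH 7.0, 0.01% Triton X-100, then reacted with 40 uM arachidonic acid for 30 min. Hydroperoxide was detected with ferrous iron/xylenol orange.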
aGal spleen mod – inhibits or activates alpha-galactosidase in human spleen homogenate. AID 2107. human spleen homogenate, 4MU-alpha-Gal fluorescence, 40 min. Potency, µM (highest dose often 80 µM), for inactives: top-dose activity change, negative = inhibition, most hits filed as inhibitors. 240,000 tested, 0.008% active. P06280;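 further: potency means the concentration at half of the fitted maximal effect; 0% = enzyme with vehicle and -100% = no enzyme basal signal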
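Human spleen homogenate (1 ug) was the enzyme source, with 4-methylumbelliferyl-alpha-D-galactopyranoside (1 mM final) in pH 5.0 citrate buffer with 0.01% Tween-20. Compounds were titrated; after 40 min at 37C, NaOH/glycine stop, 4-MU fluorescence read; AC50 from Hill fits.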
An asterisk follows results filed as active; [ ] = another dose, or the depositor's remark. Only some compounds are listed: those with a hit (about 10% of all), similar ones and a draw of the others. Unless noted, the call rests on the fitted dose curve; in most records, active means well fitted curve in the direction sought with a large enough effect; inconclusive means small, poorly fitted or top-dose-only effect, or another doubt; inactive means no such curve, though single readings can be large; an effect the other way counts as inactive or inconclusive. Unless noted, on the % scale 0 is the no-effect control and ±100 the full control effect.

Screening CSC1=C(C#N)C(c2ccc(C(C)C)cc2)CC(=O)N1 (stereo not drawn) returned PNC assembly inh 33, HPGD block -5%, GLA inh pH 4.5 -1, ALDH1A1 inh inconclusive, ALOX12 inhib 2% and aGal spleen mod -2%.
For C[C@H]1Cc2c(COc3ccccc3)nc3c(c2CO1)CN(C(=O)C1CC1)CC3 the results were HPGD block 0%, GLA inh pH 4.5 4, ALDH1A1 inh 2%[13.5 µM], ALOX12 inhib 1%[11.4 µM] and aGal spleen mod 3%[17.5 µM].
For CCc1ccc(C(=O)N2CCCC2)s1 the results were PNC assembly inh inconclusive, HPGD block 16µM*, GLA inh pH 4.5 -2, ALDH1A1 inh inconclusive, ALOX12 inhib 2% and aGal spleen mod 0%.
CCN(CC)S(=O)(=O)c1ccc(-c2nnco2)cc1 was read as PNC assembly inh -100*, HPGD block -10%, GLA inh pH 4.5 -5, ALDH1A1 inh -2%, ALOX12 inhib -4% and aGal spleen mod -2%.
Cc1ccc(C)c(OCc2nc3ccc(S(=O)(=O)Nc4c(C)n(C)n(-c5ccccc5)c4=O)cc3[nH]2)c1 was read as GLA inh pH 4.5 0, ALDH1A1 inh 2% and aGal spleen mod -8%.
For c1ccc2sc(SSc3nc4ccccc4s3)nc2c1 the results were HPGD block 10µM*, ALDH1A1 inh 0.25µM*, ALOX12 inhib 2% and aGal spleen mod 12%.
Screening COc1ccc(OC)c(/C=N/c2c(-c3ccc(O)c(OC)c3)nc3ccccn23)c1 returned GLA inh pH 4.5 4, ALDH1A1 inh inconclusive and aGal spleen mod 1%.
O=c1c(-c2cccc(Cl)c2)nc2cncnc2n1-c1ccccc1 was read as ALDH1A1 inh -7% and aGal spleen mod 1%.
For CC(/C=C1\SC(=S)N(CCCC(=O)Nc2ccc(C(=O)O)c(O)c2)C1=O)=C\c1ccccc1 the results were PNC assembly inh -14, HPGD block inconclusive, GLA inh pH 4.5 1, ALDH1A1 inh 6.3µM*, ALOX12 inhib -24% and aGal spleen mod 1%.
C=CCNC(=O)CCCOc1cc(C)ccc1C was read as PNC assembly inh -1, HPGD block 14µM*, GLA inh pH 4.5 -2, ALDH1A1 inh 1%, ALOX12 inhib 0% and aGal spleen mod 8%.
N#C/C(=C\c1cc(Cl)cc(Cl)c1O)C(=O)NC1CCCCC1 was read as PNC assembly inh -12, HPGD block inconclusive, GLA inh pH 4.5 3, ALDH1A1 inh 32µM*, ALOX12 inhib -15% and aGal spleen mod -2%.
`CCNS(=O)(=O)c1ccc2c(c1)NCC2` gave PNC assembly inh inconclusive, HPGD block -11%, GLA inh pH 4.5 2, ALDH1A1 inh 10%, ALOX12 inhib -1% and aGal spleen mod 0%.
For CCOC(=O)c1cc(-c2ccncc2)nc2c1c(C)nn2-c1ccccn1 the results were PNC assembly inh -100*, HPGD block -10%, GLA inh pH 4.5 0, ALDH1A1 inh inconclusive, ALOX12 inhib -4% and aGal spleen mod 4%.
Screening C=C(C)Cn1c(SCC)nc2ccccc2c1=O returned PNC assembly inh 6, HPGD block 3%, GLA inh pH 4.5 1, ALDH1A1 inh -11%, ALOX12 inhib 2% and aGal spleen mod 10%.
`O=C(O)c1ccccc1Nc1ccc(CCc2ccc(Cl)c(Cl)c2)cc1` gave aGal spleen mod -8%.
`O=C(C[n+]1ccccc1)N/N=C/c1ccc(F)cc1` gave GLA inh pH 4.5 -3, ALDH1A1 inh 18% and aGal spleen mod 2%.
O=C(/C=C/c1ccccc1F)c1cccc([N+](=O)[O-])c1 was read as PNC assembly inh 26, HPGD block -18%, GLA inh pH 4.5 -4, ALDH1A1 inh inconclusive, ALOX12 inhib 2% and aGal spleen mod -2%.
`Nc1cc(-c2ccccc2)nn1S(=O)(=O)c1ccc(Br)cc1` gave PNC assembly inh 21, HPGD block -20%, GLA inh pH 4.5 -15, ALDH1A1 inh 16µM*, ALOX12 inhib inconclusive and aGal spleen mod -7%.
NC(=O)CNC(=O)[C@@H]1CC2(CC(c3ccc(Cl)cc3)=NO2)CN1C(=O)c1ccccc1 (stereo partly drawn) was read as PNC assembly inh -24, HPGD block -19%, GLA inh pH 4.5 0, ALDH1A1 inh 28µM*, ALOX12 inhib 4% and aGal spleen mod -15%.
`COC(=O)c1c(-c2ccc(F)cc2)csc1NC(=O)C1CCCO1` (stereo not drawn) gave GLA inh pH 4.5 -1, ALDH1A1 inh 20µM* and aGal spleen mod -9%.
Screening COCCNC(=O)c1ccc2c(c1)nc(C)n2-c1cc(OC)c(OC)c(OC)c1 returned PNC assembly inh 62, HPGD block 14µM*, GLA inh pH 4.5 1, ALDH1A1 inh 3%, ALOX12 inhib 1% and aGal spleen mod -4%.
Cc1cccc(Cn2nnc3c2C(=O)c2ccccc2C3=O)c1 was read as PNC assembly inh 26, HPGD block 14µM*, GLA inh pH 4.5 -12, ALDH1A1 inh -5%, ALOX12 inhib -1% and aGal spleen mod 1%.
For Cc1cc(OCC(=O)NCc2cccnc2)ccc1[N+](=O)[O-] the results were GLA inh pH 4.5 2, ALDH1A1 inh 2% and aGal spleen mod 11%.
Screening O=S(=O)(O)c1ccc2c(N=Nc3cccc4ccccc34)c(O)c(S(=O)(=O)O)cc2c1 returned HPGD block -30%, ALDH1A1 inh inconclusive and ALOX12 inhib 1%[11.4 µM].
Cc1cc(C)c(C)c(S(=O)(=O)NCCC(=O)O)c1C was read as HPGD block -1%, ALDH1A1 inh 11% and ALOX12 inhib -3%.
`COc1ccccc1-n1cnc2cc(C(=O)NCc3ccco3)ccc21` gave PNC assembly inh 3, HPGD block 13µM*, GLA inh pH 4.5 -7, ALDH1A1 inh inconclusive, ALOX12 inhib -8% and aGal spleen mod -14%.
Screening COc1ccccc1OCC(=O)Nn1c(=S)[nH]c2ncccc2c1=O returned PNC assembly inh 6, HPGD block -29%, GLA inh pH 4.5 -4, ALDH1A1 inh -10%, ALOX12 inhib -1% and aGal spleen mod -20%.
For CCOC(=O)NNc1ccc2nonc2c1[N+](=O)[O-] the results were GLA inh pH 4.5 -15, ALDH1A1 inh 18µM* and aGal spleen mod 2%.
`Cc1ccc(S(=O)(=O)/N=C(\c2ccccc2)N(C)S(=O)(=O)c2ccccc2)cc1` gave PNC assembly inh -12, HPGD block -9%, GLA inh pH 4.5 -3, ALDH1A1 inh inconclusive, ALOX12 inhib 2% and aGal spleen mod 2%.
Screening Cc1cc(-c2n[nH]c(=S)n2/N=C/c2sccc2C)n[nH]1 returned PNC assembly inh -23, HPGD block 22µM*, GLA inh pH 4.5 -12, ALDH1A1 inh -4%, ALOX12 inhib -7% and aGal spleen mod 7%.
